Experimental data: PubChem BioAssay AID686959 (The Scripps Research Institute Molecular Screening Center, 2013)
Calls of active or inactive are those of the source. Cut-off not given; nearly all actives show IC50 up to about 8.1 µM.

assay: small molecules binding CAG repeat RNA – biochemical, fluorescence, dose response (AID 686959); conditions: r(CAG) RNA repeat binding

IC50, active:
N/C(=N\N=C\c1cccs1)SC1CC(=O)N(c2ccc(Br)cc2)C1=O (stereo not drawn) 8270 nM
CCc1nnc(NS(=O)(=O)c2ccc(N/C=C/C(=O)c3ccc(C)cc3)cc2)s1 1900 nM
COc1cc(/C=C2\C(=O)N(c3ccc(NC(C)=O)cc3)N=C2c2ccccc2)ccc1O 2900 nM
CC1=C(C#N)c2nc(N)c(C#N)c(C)c2/C1=C\c1ccc(-c2ccccc2C(=O)O)o1 2570 nM
COC(=O)c1sc(N2C(=O)C(O)=C(C(=O)c3ccc(C)o3)C2c2ccc([N+](=O)[O-])cc2)nc1C (stereo not drawn) 636 nM
CCCOc1cccc(C2C(C(=O)c3ccc(C)o3)=C(O)C(=O)N2c2nc(C)c(C(C)=O)s2)c1 (stereo not drawn) 4060 nM
CC1=NN(C(N)=S)C(=O)C1N=Nc1c(Br)cc(Br)cc1Br (stereo not drawn) 5730 nM
CC(C)c1ccc(C2c3[nH]c4ccccc4c3C[C@H]3C(=O)N(c4ccccc4C(=O)N4CCC[C@H]4C(=O)O)C(=O)N23)cc1 (stereo partly drawn) 3350 nM
COc1ccc2nc(N3C(=O)C(O)=C(C(=O)c4ccco4)C3c3ccc(OC)c(OC)c3)sc2c1 (stereo not drawn) 2040 nM
N#CC(C#N)=C(Nc1ccc(F)cc1)SCc1cccc(Br)c1 7570 nM
N#C/C(C(=O)Nc1ccc(Cl)cc1)=C(/S)Nc1ccccc1 6140 nM
O=c1[nH]n2c(=O)c3c([nH]c2c1N=Nc1cccc(Cl)c1)CCC3 2330 nM
C=CCOc1c(OC)cc(/C=N/Nc2cccc(C(=O)O)c2)c(Br)c1Br 2280 nM
